Screens: PubChem, National Center for Advancing Translational Sciences (NCATS)
Hits are enriched below; roughly 21% of the tested compounds scored in any of these assays.
Cycloheximide cs: counter-screen for Shiga toxin inhibitors: cycloheximide protein synthesis inhibition. AID 2314. cell reporter, cycloheximide protein synthesis inhibition counterscreen. 12% of 300,000 active. max response, %; in the data active = max response mostly above about 13%, no sharp cut-off; inactive = mostly below about 14%; note: read at 38.3 µM for the half of the compounds with a filed dose
Shiga toxin inh: blocks Shiga toxin action in Vero cells; 9.2% of 290,000 active; AID 2315; Vero cells, Shiga toxin protein synthesis inhibition reporter; inhibition, % at 38.7 µM; in the data active = inhibition mostly above about 28%, no sharp cut-off; inactive = mostly below about 43%
Pf growth 48h: P. falciparum growth inhibition at 48 hours (one generation); P. falciparum luciferase growth in erythrocytes, 48 h; Potency, µM (highest dose often 28.7 µM), usual class: inhibitors; 5.9% of 310,000 active
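Cell-based growth assay: transgenic P. falciparum expressing firefly luciferase, cultured in red cells within RPMI 1640 containing 0.5% w/v Albumax, 24 mM bicarbonate and gentamycin. A drop in luciferase activity indicates inhibition.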
Pf growth 96h: P. falciparum growth inhibition at 96 hour, primary screen for plastid delayed-death inhibitors. P. falciparum luciferase reporter growth, 96 h. 6.9% of 320,000 active. Potency, µM (series often up to 28.7 µM), usual class: inhibitors. AID 504834
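Plates of compound plus infected erythrocytes (2% hematocrit, 0.05% parasitemia final) incubate 96 hours, 37 C, 5% CO2. Detection reagent added; reduced luminescence from the parasites' luciferase reporter flags inhibition.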
NS1 inh: blocks influenza NS1 protein function. Potency, µM (doses to about 46.1 µM). 0.4% of 270,000 active. AID 2326; calls by dose curve; note: actives are rising curves; nearly all actives have a fitted effect of over 50% in size
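Compounds were scored for reversing the slow growth caused by influenza A NS1 in S. cerevisiae, measured by optical density at 600 nm. Assay medium contained 2% galactose at pH 6.0; NS1-free yeast of the same strain were the positive control.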
Of the large screens only hits and unclear results are named; the others gave an inactive call; ! = not active in a repeat. Unless noted, calls come from the whole dose curve; as a rule, active = well fitted inhibition curve with a large enough effect; inconclusive = small, poorly fitted or top-dose-only effect, or another doubt; inactive = no such curve, though single readings can be large or run the other way.

COc1ccccc1NC(=O)N(Cc1cccs1)Cc1cc2cc3c(cc2[nH]c1=O)OCO3	Pf growth 48h inconclusive, Pf growth 96h inconclusive
COc1cccc(-c2nc(CS(=O)(=O)CC(=O)Nc3cc(OC)ccc3OC)c(C)o2)c1	none
CCC(C)(C)n1nnnc1C(C(C)C)N(Cc1ccco1)Cc1cc2cc3c(cc2[nH]c1=O)OCO3 (stereo not drawn)	Pf growth 48h inconclusive, Pf growth 96h inconclusive
CC(=O)OCC(=O)[C@@]12OC3(CCCC3)OC1CC1C3CCC4=CC(=O)C=C[C@@]4(C)[C@]3(F)C(O)C[C@]12C (stereo partly drawn)	Pf growth 48h 15µM, Pf growth 96h 9.5µM (no result: Cycloheximide cs, Shiga toxin inh, NS1 inh)
Cc1ccc(CNC(=O)c2ccc(N3CCC4(CC3)CC(c3ccccc3)=NO4)c(NC(=O)c3ccco3)c2)cc1	Pf growth 48h inconclusive, Pf growth 96h 1.04µM
COCCNC(=O)C(C(=O)c1ccc(F)cc1)n1cc(C)ccc1=O (stereo not drawn)	none
CCOC(=O)N1CCC(N2CC34C=CC(O3)C(C(=O)Nc3ccc(F)cc3)C4C2=O)CC1 (stereo not drawn)	Pf growth 96h 15µM (no result: Pf growth 48h)
O=C(Cn1c(=O)c2sccc2n(Cc2cccc([N+](=O)[O-])c2)c1=O)NCCc1ccccc1	Pf growth 48h inconclusive, Pf growth 96h inconclusive
CC(=O)Oc1ccc(/C=C/c2nc3ccccc3c(=O)o2)cc1	Pf growth 96h 11.7µM
COc1ccc(NC(=O)OC(C)C)cc1	Cycloheximide cs 29, Shiga toxin inh 68
CCOc1cc(CNCCCN2CCOCC2)ccc1OCC(=O)Nc1cccc2ccccc12	Pf growth 48h 2.9µM, Pf growth 96h 2.6µM
CC1CN(C)C(C)C/C1=N\Oc1ccc([N+](=O)[O-])cc1 (stereo not drawn)	Pf growth 96h 1.04µM
O=C(CSc1nnc(-c2cc3ccccc3cc2O)n1Cc1ccco1)N1CCc2ccccc2C1	Pf growth 96h 1.7µM (no result: Pf growth 48h)
c1ccc(N2CCN(c3nc(NCc4ccco4)c4ccccc4n3)CC2)cc1	Pf growth 48h 2.3µM, Pf growth 96h 2.3µM
COc1ccc(OC)c(-c2csc(NC(=O)Cc3ccc(F)cc3)n2)c1	Pf growth 48h inconclusive
O=C(NCC(O)c1ccc([N+](=O)[O-])cc1)Nc1ccccc1 (stereo not drawn)	none
COc1cccc(C(=O)NNC(=O)c2ccccc2)c1	Cycloheximide cs 43.5, Shiga toxin inh 69.2, Pf growth 96h inconclusive, NS1 inh inconclusive
CCCCS(=O)(=O)N1CCN(S(=O)(=O)c2cccs2)CC1	Pf growth 96h inconclusive
NC1=C(c2ccc([N+](=O)[O-])cc2)C(=O)CO1	none
CS(=O)(=O)Nc1ccc(C(=O)Nc2ccccc2-c2ccccc2)cc1	Pf growth 48h inconclusive, Pf growth 96h 11.7µM (no result: Shiga toxin inh)
O=S(=O)(/N=C(/Nc1cccc2ccccc12)c1ccc(F)cc1)c1ccccc1	none
c1cncc(CNCCc2ccc3c(c2)OCO3)c1	none
O=C(CSCc1ccccc1)NNc1c(F)c(F)cc(F)c1F	none
O=C(CNC(c1ccccc1)c1ccccc1)Nc1ccccc1-c1ccccc1	Pf growth 48h 11.7µM, Pf growth 96h 13.1µM
O=C(COC(=O)C1=COCCO1)NC1CCCCCCC1	Cycloheximide cs 28.7, Shiga toxin inh 45.7 (no result: NS1 inh)
COC(=O)c1ccc(NC(=S)NC2CCCCC2C)cc1 (stereo not drawn)	Cycloheximide cs 25.0, Pf growth 96h inconclusive
COCCNC(=O)C1CC(c2ccccc2[N+](=O)[O-])=NO1 (stereo not drawn)	Pf growth 96h inconclusive
COc1ccc(NC(=S)N2CCCC2)cc1	none
O=C(CSc1nnc(C2COc3ccccc3O2)o1)NC1CCCCC1 (stereo not drawn)	Cycloheximide cs 20.0
CC(C)CCN(C(=O)CNC(=O)c1ccco1)C(C(=O)NC1CCCCC1)c1ccco1 (stereo not drawn)	Pf growth 48h inconclusive (no result: Pf growth 96h)
CCOC(=O)c1ccc(NC(=S)NC2CCCC2)cc1	Cycloheximide cs 22.3, Shiga toxin inh active, Pf growth 96h inconclusive
COC(=O)c1ccc(-n2ccnc2)cc1	none (no result: NS1 inh)
O=C(Nc1ccc2c(c1)OCO2)c1noc2c1CCCC2	Cycloheximide cs 33.5, Shiga toxin inh 52.7
CCOC(=O)CN1CC23C=CC(O2)C(C(=O)NCc2ccc(C)cc2)C3C1=O (stereo not drawn)	Pf growth 96h 10.4µM (no result: Pf growth 48h)
COc1ccccc1CCNC(=O)c1ccc(Br)s1	Cycloheximide cs 37, Shiga toxin inh 63, Pf growth 96h inconclusive
C=CCN1C(=O)C(Cc2ccc(Br)cc2)S/C1=N\N=C\c1ccco1 (stereo not drawn)	Pf growth 96h 11.7µM
COc1ccccc1-c1nn(Cc2ccccc2)cc1C(=O)NCC(c1ccco1)N1CCCC1 (stereo not drawn)	Pf growth 48h inconclusive (no result: Cycloheximide cs, Shiga toxin inh, NS1 inh)
Cc1ccc(-c2nn(-c3ccccc3)cc2/C=N/NC(=O)CSc2nnc(C)n2-c2ccccc2)cc1	Cycloheximide cs 35.8, Shiga toxin inh 54.4, Pf growth 48h inconclusive
CCOC(=O)Cc1c(C)nc(Cc2ccc(OC(C)C)cc2)[nH]c1=O	none (no result: NS1 inh)
COc1ccc2c(c1)OC[C@H]1[C@H]2N2C(=O)c3cc(OC)ccc3NC(=O)[C@@]2(C)[C@H]1c1ccccc1	Pf growth 48h 5.22µM, Pf growth 96h 6.57µM (no result: Cycloheximide cs, Shiga toxin inh, NS1 inh)
Cc1cn([C@H]2C=C[C@@H](CO)O2)c(=O)[nH]c1=O	Cycloheximide cs 51.9!, Shiga toxin inh 161.8!, Pf growth 96h inconclusive
FC(F)(F)c1cc(-c2ccccc2)nc(NCc2cccnc2)n1	Pf growth 48h 3.7µM, Pf growth 96h inconclusive
COc1ccc(-c2c([C@H]3[C@@H]4C=CCC[C@@]4(C)C(=O)N3Cc3ccccc3)ccc3ccccc23)cc1OC	Pf growth 48h 5.2µM, Pf growth 96h 5.2µM
CC1CC(C)CN(C(=O)CSc2nnc(N)s2)C1 (stereo not drawn)	none
C/C(=N\NC(=O)c1ccc(O)cc1)c1ccc(N2CCOCC2)cc1	none
Cc1cccc(C)c1OCC(O)Cn1nnc2ccccc21 (stereo not drawn)	Cycloheximide cs 16
O=C(NC1=C(Nc2ccc(F)cc2)C(=O)c2ccccc2C1=O)c1ccc(Cl)cc1	Cycloheximide cs 16, Shiga toxin inh active, Pf growth 48h 0.52µM, Pf growth 96h 0.37µM
CCOCCc1nnc(NC(=O)CCC2CCCCC2)s1	none
CN(Cc1ccsc1)C(=O)CCc1nnc(CCCc2ccccc2)o1	Cycloheximide cs 47, Shiga toxin inh 124
COc1ccc(C(=O)Nc2ccccc2C(=O)N2CCCCCC2)cc1	none
Cc1cccc(COCC(CC(C)C)N2CCN(C(=O)c3ccc(C(F)(F)F)cc3)CCC2=O)c1 (stereo not drawn)	Pf growth 48h 10.4µM, Pf growth 96h inconclusive
CC(C)CCNC(=O)NC(=O)CSc1nnc(-c2ccccc2Br)o1	none (no result: Pf growth 48h)
CCOC(=O)c1cc(-c2ccccc2C)nn1CC1CC(c2ccc(OC)cc2)=NO1 (stereo not drawn)	Pf growth 96h inconclusive (no result: Cycloheximide cs, Shiga toxin inh, NS1 inh)
COc1cccc(C2C(C(N)=O)=C(C)Nc3nc(CCCO)nn32)c1 (stereo not drawn)	none
O=C(Nc1ccccc1[N+](=O)[O-])c1cccc(N2C(=O)CCC2=O)c1	Pf growth 96h inconclusive
CN(C)S(=O)(=O)c1cccc(NC(=O)COC(=O)/C=C/c2ccco2)c1	none
CCC(CC)C(=O)Nc1nnc(S(=O)(=O)Nc2ccc(OC)cc2)s1	none (no result: Pf growth 48h)
O=C(NC1CCc2ccccc21)c1cc(COc2ccc(F)cc2Cl)on1 (stereo not drawn)	none
CSc1nc(NC(C)=O)nc(C)c1Cl	none
